In PubChem BioAssay (NCI):
This is part of a sample that, as a whole, favours compounds with a hit. Of some 83,000 tested, about 20% had one in any assay.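 48-hour exposure, single concentration, 96-well plates; percent growth endpoint where 0 means no net growth. Active: below 10.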 Active and inactive are the calls of the source.

Experiments:
Assay in all cases: NCI-60 one-dose screen, 48 h (100 = growth as untreated, 0 = no growth, -100 = all killed)
Conditions in all cases: 10 µM unless noted
SK-MEL-2 melanoma = test system: SK-MEL-2 melanoma
EKVX NSCLC = test system: EKVX NSCLC
SN12C renal = test system: SN12C renal
UO-31 renal = test system: UO-31 renal
TK-10 renal = test system: TK-10 renal
ACHN renal = test system: ACHN renal
A498 renal = test system: A498 renal
CCRF-CEM leukemia = test system: CCRF-CEM leukemia
MOLT-4 leukemia = test system: MOLT-4 leukemia
SR leukemia = test system: SR leukemia
RPMI-8226 leukemia = test system: RPMI-8226 leukemia
OVCAR-8 ovarian = test system: OVCAR-8 ovarian
OVCAR-5 ovarian = test system: OVCAR-5 ovarian
OVCAR-4 ovarian = test system: OVCAR-4 ovarian
SK-OV-3 ovarian = test system: SK-OV-3 ovarian
IGROV1 ovarian = test system: IGROV1 ovarian
OVCAR-3 ovarian = test system: OVCAR-3 ovarian
HS 578T breast = test system: HS 578T breast
NCI/ADR-RES ovarian = test system: NCI/ADR-RES ovarian
T-47D breast = test system: T-47D breast

Measured: growth

CCSc1nc(Cl)c(C#N)c(-c2ccc(F)cc2)n1
active: SR leukemia 3.84%
inactive: SK-MEL-2 melanoma 102% | EKVX NSCLC 95.2% | SN12C renal 95.4% | UO-31 renal 85.8% | TK-10 renal 101% | ACHN renal 100% | A498 renal 92.3% | CCRF-CEM leukemia 50.4% | MOLT-4 leukemia 48.4% | RPMI-8226 leukemia 88.3% | OVCAR-8 ovarian 90.2% | OVCAR-5 ovarian 97.7% | OVCAR-4 ovarian 97.8% | SK-OV-3 ovarian 99.7% | IGROV1 ovarian 98.9% | OVCAR-3 ovarian 98% | HS 578T breast 91.6% | NCI/ADR-RES ovarian 102% | T-47D breast 90%

C#C[C@@]1(O)[C@@H](CO)O[C@@H](n2cc(Br)c3c(N)ncnc32)[C@@H]1O
active: SK-MEL-2 melanoma -24.9% | EKVX NSCLC -23.8% | SN12C renal -1.98% | UO-31 renal -78.3% | TK-10 renal -0.297% | ACHN renal -5.98% | A498 renal -78.9% | CCRF-CEM leukemia 3.84% | MOLT-4 leukemia -16.5% | SR leukemia -1.01% | RPMI-8226 leukemia 0.406% | OVCAR-8 ovarian -0.359% | OVCAR-4 ovarian 5.79% | SK-OV-3 ovarian -8.02% | IGROV1 ovarian -22.5% | OVCAR-3 ovarian -25.5% | HS 578T breast -5.73% | NCI/ADR-RES ovarian 1.19% | T-47D breast -20.1%
inactive: OVCAR-5 ovarian 18.8%

CN(C)C(CNc1oc(-c2cccc3ccccc23)nc1C#N)c1ccco1 (stereo not given)
inactive: SK-MEL-2 melanoma 95.9% | EKVX NSCLC 85.1% | SN12C renal 103% | UO-31 renal 87.7% | TK-10 renal 109% | ACHN renal 90.6% | A498 renal 107% | CCRF-CEM leukemia 79.5% | MOLT-4 leukemia 70.5% | SR leukemia 69.5% | RPMI-8226 leukemia 87.8% | OVCAR-8 ovarian 96.4% | OVCAR-5 ovarian 94.6% | OVCAR-4 ovarian 83.2% | SK-OV-3 ovarian 104% | IGROV1 ovarian 95.7% | OVCAR-3 ovarian 96.2% | HS 578T breast 89.6% | NCI/ADR-RES ovarian 94.8% | T-47D breast 72%

CCCCc1n(Cc2ccc3ccccc3c2)c2ccccc2[n+]1Cc1ccc2ccccc2c1
active: SK-MEL-2 melanoma -73.5% | EKVX NSCLC -84.6% | SN12C renal -92.3% | UO-31 renal -90.3% | TK-10 renal -87.1% | ACHN renal -91.4% | A498 renal -92.7% | CCRF-CEM leukemia -48.2% | MOLT-4 leukemia -60.9% | SR leukemia -54.1% | RPMI-8226 leukemia -37.9% | OVCAR-8 ovarian -76.7% | OVCAR-5 ovarian -94.1% | OVCAR-4 ovarian -90.7% | SK-OV-3 ovarian -65.5% | IGROV1 ovarian -80.1% | OVCAR-3 ovarian -87.8% | HS 578T breast -61.5% | T-47D breast -62.1%
inactive: NCI/ADR-RES ovarian 63.2%

COc1ccc(-c2cs/c(=N\N=C\c3ccc(O)cc3O)n2/N=C/c2ccc(O)cc2O)cc1
active: SK-MEL-2 melanoma -28.4% | EKVX NSCLC 7.59% | SN12C renal 4.01% | UO-31 renal -65% | TK-10 renal -31.3% | ACHN renal -34.3% | A498 renal -6.11% | CCRF-CEM leukemia 2.63% | MOLT-4 leukemia -35.3% | SR leukemia 6.76% | RPMI-8226 leukemia -25.9% | OVCAR-8 ovarian -17.1% | OVCAR-4 ovarian -7.88% | SK-OV-3 ovarian -30.8% | IGROV1 ovarian -17.2% | OVCAR-3 ovarian -63.5% | NCI/ADR-RES ovarian -12.4% | T-47D breast -36.8%
inactive: OVCAR-5 ovarian 10.6% | HS 578T breast 24.1%

Cc1c(Br)cccc1NC(=O)c1sc2nc3c(cc2c1N)CN(Cc1ccccc1)CC3
active: A498 renal -8.85% | CCRF-CEM leukemia 3.86% | SR leukemia 9.33% | RPMI-8226 leukemia 4.4% | OVCAR-3 ovarian -7.95%
inactive: SK-MEL-2 melanoma 25.5% | EKVX NSCLC 34.3% | SN12C renal 28.1% | UO-31 renal 48.2% | TK-10 renal 49.8% | ACHN renal 39.6% | MOLT-4 leukemia 10.3% | OVCAR-8 ovarian 14.1% | OVCAR-5 ovarian 36.7% | OVCAR-4 ovarian 28.1% | SK-OV-3 ovarian 22.8% | IGROV1 ovarian 39.3% | HS 578T breast 11.3% | NCI/ADR-RES ovarian 24.2% | T-47D breast 43%

COc1ccc(C(C)c2cc(OC)c(OC)c(OC)c2)cc1 (stereo not given)
active: MOLT-4 leukemia 9.71% | OVCAR-3 ovarian -14.1%
inactive: SK-MEL-2 melanoma 33.6% | EKVX NSCLC 35.8% | SN12C renal 39.1% | UO-31 renal 47.3% | TK-10 renal 67.5% | ACHN renal 37% | A498 renal 15.7% | CCRF-CEM leukemia 18.5% | SR leukemia 13.3% | RPMI-8226 leukemia 15.3% | OVCAR-8 ovarian 10.9% | OVCAR-5 ovarian 50.3% | OVCAR-4 ovarian 34.3% | SK-OV-3 ovarian 33.2% | IGROV1 ovarian 28.5% | HS 578T breast 37.5% | NCI/ADR-RES ovarian 13.8% | T-47D breast 63.1%

C=C1C(=O)O[C@H]2[C@H]1CC/C(COC(=O)CCCCCCCCC(=O)OC/C1=C/CC[C@@]3(C)O[C@H]3[C@H]3OC(=O)C(=C)[C@@H]3CC1)=C\CC[C@@]1(C)O[C@@H]21
active: EKVX NSCLC 8.84% | SN12C renal -1.39% | UO-31 renal -75.2% | TK-10 renal 0.838% | ACHN renal -23.2% | CCRF-CEM leukemia 2.5% | MOLT-4 leukemia 3.83% | SR leukemia -2.09% | RPMI-8226 leukemia -6.37% | IGROV1 ovarian -19.2% | OVCAR-3 ovarian 2.11% | NCI/ADR-RES ovarian 2.99% | T-47D breast -27.3%
inactive: SK-MEL-2 melanoma 22% | A498 renal 96.8% | OVCAR-8 ovarian 10.2% | OVCAR-5 ovarian 28.9% | OVCAR-4 ovarian 29% | SK-OV-3 ovarian 86.9% | HS 578T breast 10.3%

O=C(Nc1nc(-c2ccccc2Cl)cs1)c1cc(-c2ccc(Br)cc2)nc2ccccc12
inactive: SK-MEL-2 melanoma 26.6% | EKVX NSCLC 35.6% | SN12C renal 69.9% | UO-31 renal 42% | TK-10 renal 49.4% | ACHN renal 49.7% | A498 renal 22.6% | CCRF-CEM leukemia 44.9% | MOLT-4 leukemia 37.2% | SR leukemia 53% | RPMI-8226 leukemia 29% | OVCAR-8 ovarian 43.1% | OVCAR-5 ovarian 70.6% | OVCAR-4 ovarian 46.6% | SK-OV-3 ovarian 31.8% | IGROV1 ovarian 61.4% | OVCAR-3 ovarian 47% | HS 578T breast 79.6% | NCI/ADR-RES ovarian 57.2%
active: T-47D breast 9.58%

CCOC(=O)c1c(C)nc2c(c1N)/C(=C/c1cccs1)C(=O)N2c1ccc(OC)cc1
inactive: SK-MEL-2 melanoma 33% | EKVX NSCLC 49.8% | SN12C renal 39.4% | UO-31 renal 16.5% | TK-10 renal 35.7% | ACHN renal 31.5% | A498 renal 35.1% | CCRF-CEM leukemia 92.2% | MOLT-4 leukemia 80.5% | SR leukemia 55.8% | RPMI-8226 leukemia 74.5% | OVCAR-8 ovarian 20.5% | OVCAR-5 ovarian 102% | OVCAR-4 ovarian 13.9% | SK-OV-3 ovarian 36.6% | IGROV1 ovarian 45.7% | OVCAR-3 ovarian 32.3% | HS 578T breast 25% | NCI/ADR-RES ovarian 29% | T-47D breast 19%

COC(=O)CCc1n(Cc2ccc3ccccc3c2)c2ccccc2[n+]1Cc1ccc2ccccc2c1
active: SK-MEL-2 melanoma -56.2% | SN12C renal 7.8% | TK-10 renal -5.81% | A498 renal 8.46% | CCRF-CEM leukemia 9.86% | MOLT-4 leukemia 3.6% | SR leukemia -47.7% | RPMI-8226 leukemia -21.3% | OVCAR-8 ovarian 6.77% | OVCAR-4 ovarian 7.13% | IGROV1 ovarian -26.4% | OVCAR-3 ovarian -14.2% | T-47D breast -0.425%
inactive: EKVX NSCLC 42.1% | UO-31 renal 78.9% | ACHN renal 86.8% | OVCAR-5 ovarian 18% | SK-OV-3 ovarian 10.8% | HS 578T breast 25% | NCI/ADR-RES ovarian 100%

Cc1c(Cl)cccc1NC(=O)c1sc2nc3c(cc2c1N)CN(Cc1ccccc1)CC3
inactive: SK-MEL-2 melanoma 31.4% | EKVX NSCLC 55.5% | SN12C renal 59.2% | UO-31 renal 58% | TK-10 renal 75% | ACHN renal 56.4% | A498 renal 36.6% | CCRF-CEM leukemia 14.5% | MOLT-4 leukemia 22.9% | SR leukemia 16.9% | RPMI-8226 leukemia 54.8% | OVCAR-8 ovarian 64.2% | OVCAR-5 ovarian 75.1% | OVCAR-4 ovarian 62.4% | SK-OV-3 ovarian 44.2% | IGROV1 ovarian 52.2% | HS 578T breast 28.6% | NCI/ADR-RES ovarian 41.4% | T-47D breast 56.8%
active: OVCAR-3 ovarian 0.716%

O=C1CCC23OC(C(O)c4ccccc4N12)C1C(Br)=NOC13 (stereo not given)
inactive: SK-MEL-2 melanoma 108% | EKVX NSCLC 99.7% | SN12C renal 90.7% | UO-31 renal 87.2% | TK-10 renal 98.5% | ACHN renal 104% | A498 renal 108% | CCRF-CEM leukemia 103% | MOLT-4 leukemia 103% | SR leukemia 102% | RPMI-8226 leukemia 98.7% | OVCAR-8 ovarian 103% | OVCAR-5 ovarian 97.7% | OVCAR-4 ovarian 95.4% | SK-OV-3 ovarian 99% | IGROV1 ovarian 106% | OVCAR-3 ovarian 105% | HS 578T breast 106% | NCI/ADR-RES ovarian 106% | T-47D breast 102%

COc1ccc2c(c1)C1(C(=O)N2)C(C#N)=C(c2ccccc2)Nc2c1c(-c1ccccc1)nn2-c1ccccc1 (stereo not given)
inactive: SK-MEL-2 melanoma 84.9% | EKVX NSCLC 78.4% | UO-31 renal 80.1% | TK-10 renal 90.7% | ACHN renal 88.2% | A498 renal 50.1% | CCRF-CEM leukemia 16.6% | MOLT-4 leukemia 38.2% | SR leukemia 21.5% | RPMI-8226 leukemia 67.6% | OVCAR-5 ovarian 83.1% | SK-OV-3 ovarian 78.8% | IGROV1 ovarian 49.6% | HS 578T breast 40% | NCI/ADR-RES ovarian 92.7% | T-47D breast 63.4%
active: SN12C renal 1.61% | OVCAR-8 ovarian -10.9% | OVCAR-4 ovarian -1.01% | OVCAR-3 ovarian -69.2%

CCOC(=O)c1ccc(Nc2ncnc3ccc(NC(=O)c4ccccc4)cc23)cc1
active: HS 578T breast -95%
inactive: SK-MEL-2 melanoma 86.6% | EKVX NSCLC 80.3% | SN12C renal 102% | UO-31 renal 72.6% | TK-10 renal 65.4% | ACHN renal 93.5% | A498 renal 106% | CCRF-CEM leukemia 91.2% | MOLT-4 leukemia 63.8% | SR leukemia 73.8% | RPMI-8226 leukemia 69.2% | OVCAR-8 ovarian 86.7% | OVCAR-5 ovarian 96.2% | OVCAR-4 ovarian 89.2% | SK-OV-3 ovarian 100% | IGROV1 ovarian 103% | OVCAR-3 ovarian 94.4% | NCI/ADR-RES ovarian 86.8% | T-47D breast 65.6%
